The panel holds about 79,000 compounds, 15% with a hit somewhere; the sample as a whole holds those more often. The source made the active and inactive calls. No stated cut-off is given here; in the data, active means growth inhibition above about 70%; inactive means the rest.
Test: NCI Yeast Anticancer Drug Screen. Data for the rad50EPP+ strain (AID 151);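 further: 0% = growth of vehicle-treated control cultures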
Conditions: S. cerevisiae rad50 mutant strain, active compounds read high
Experimental: Growth inhibition of yeast strains with defined genetic alterations is measured as a screen for potential anti-cancer activity. Selected strains with alterations in DNA damage repair or cell cycle control were exposed to compounds and growth inhibition was measured relative to vehicle treated controls. The strain used in this assay is rad50EPP+

Measured: growth inhibition

COc1ccc2cc3c4cc5c(cc4cc[n+]3cc2c1OC)OCO5
inactive: at 1.2 µM 0% | at 3.7 µM 20% | at 11.0 µM 60%
active: at 33.0 µM 77% | at 100.0 µM 88%

NC(=S)N/N=C1\c2ccccc2CCC1CCC1(O)CCc2ccccc2C1=O (stereo not given)
inactive: at 1.2 µM 36% | at 3.7 µM 23% | at 11.0 µM 17% | at 33.0 µM 23% | at 100.0 µM 10%

COc1ccc2c3c1OC(C)C31CC(=O)CCC1CC2 (stereo not given)
inactive: at 1.2 µM -5% | at 3.7 µM 1% | at 11.0 µM 6% | at 33.0 µM -1% | at 100.0 µM 4%

Nc1cc(Cl)ccc1Nc1ccccc1
inactive: at 1.2 µM -58% | at 3.7 µM -21% | at 11.0 µM -19% | at 33.0 µM 28% | at 100.0 µM 69%

CCN(CC)CCNc1ccc2nc(C)n3c4ccc(O)cc4c(=O)c1c23
inactive: at 1.2 µM 5% | at 3.7 µM 15% | at 11.0 µM 24% | at 33.0 µM 38% | at 100.0 µM 39%

CCN(CC)CCNc1ccc2ncn3c4ccc(O)cc4c(=O)c1c23
inactive: at 1.2 µM -1% | at 3.7 µM 6% | at 11.0 µM 13% | at 33.0 µM 26% | at 100.0 µM 39%

CNC(=O)OCc1c(COC(=O)NC)c(C)n(-c2ccc(Br)cc2)c1C
inactive: at 1.2 µM -25% | at 3.7 µM -19% | at 11.0 µM -24% | at 33.0 µM -25% | at 100.0 µM -3%

CC1=NN(C(=O)c2ccccc2O)C(=O)/C1=C/c1ccco1
inactive: at 1.2 µM 9% | at 3.7 µM 45% | at 11.0 µM 49% | at 33.0 µM 48%
active: at 100.0 µM 93%
